High-throughput results as filed in PubChem BioAssay.
In the library only some 3% were active in any assay of this set; here they are far more common.
ROMK mod = ROMK potassium channel modulators, primary screen, cell-based, thallium flux, MLSMR library; ATP-sensitive inward rectifier potassium channel 1 (Homo sapiens), P48048; 130,000 compounds, 2% hits; AID 1918, 2009; Tet-inducible ROMK, thallium flux fluorescence; actives lie on both sides; B-score at 10 µM;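 active means signal ratio slope over the read window, or its plate-corrected B-score, at least 3 SD from the plate mean, either direction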;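 further: B-score of the F/F0 ratio slope over 7 to 12 s after thallium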
Target sequence (P48048 whole entry, looked up): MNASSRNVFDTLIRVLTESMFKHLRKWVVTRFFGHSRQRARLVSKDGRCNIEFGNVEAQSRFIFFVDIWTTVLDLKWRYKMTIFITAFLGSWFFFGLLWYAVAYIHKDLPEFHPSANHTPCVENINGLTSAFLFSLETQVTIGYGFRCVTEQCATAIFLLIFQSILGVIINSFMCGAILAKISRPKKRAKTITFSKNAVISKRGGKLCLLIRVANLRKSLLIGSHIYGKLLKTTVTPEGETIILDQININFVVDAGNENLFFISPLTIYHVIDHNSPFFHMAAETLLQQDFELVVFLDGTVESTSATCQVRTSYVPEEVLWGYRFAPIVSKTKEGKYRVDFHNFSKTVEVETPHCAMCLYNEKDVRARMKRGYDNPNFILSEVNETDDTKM
SDO1 yeast rescue = growth rescue of sdo1-depleted yeast, primary screen, S. cerevisiae, bone marrow failure model; AID 817, 2007; z-score at 10 µM; S. cerevisiae sdo1-depleted JHY4D growth rescue, OD600 30 h; stronger effect = higher value; pdr5 snq2 efflux-pump mutant strain; 140,000 compounds, 0.21% hits;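 active means z-score above 3 at both the 24 hr and the 30 hr optical density reads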
Measles CPE = compounds protecting cells from measles virus cytopathic effect, primary screen, measles RdRp inhibitor project, single point, MLSMR library, absorbance; Measles virus-infected cells, CPE protection; protection (pct of control), % at 4 µM; 140,000 compounds, 1.5% hits; in the data active means protection mostly above about 24%, no sharp cut-off; inactive means mostly below about 26%
Insulin prom inh = inhibitors of insulin promoter-driven GFP, primary screen, imaging, TRM-6 cells (human fetal islet line), eGFP reporter, cell count. 130,000 compounds, 0.9% hits. inhibition, % at 2 µM. AID 1273, 2008. reporter expression induced with tamoxifen;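 active means inhibition above the mean plus 3 SD, with well images judged a real hit on visual review, cut at about 60% in these data, passing the limit was not always enough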
Large screens that a line does not name were inactive.

C#CCOCCOCCOCCNc1nc(N2CCN(C(=O)[C@H](Cc3ccc(O)cc3)n3cc(CCO)nn3)CC2)nc(N2CCN(C(=O)[C@H](Cc3ccc(O)cc3)n3cc(CCO)nn3)CC2)n1	none
COc1ccc(-n2c(C)cc(C(=O)Cn3nnc4ccccc4c3=O)c2C)cc1	none (no result: ROMK mod, Measles CPE)
Cc1cc(C)c2nc(NC(=O)[C@@H](NC(=O)c3cccc(S(=O)(=O)N4CCOCC4)c3)C(C)C)sc2c1	none (no result: ROMK mod)
Cc1cc(C)c(C#N)c(SCC(=O)Nc2ccc3c(c2)OCO3)n1	none (no result: ROMK mod)
Cc1nn(-c2ccccc2)c(Cl)c1/C=N/NC(=O)c1cccnc1	Measles CPE 44.5
COc1ccc(S(=O)(=O)Nc2ccccc2OC)cc1NC(=O)c1cc2ccccc2oc1=O	none (no result: ROMK mod, Insulin prom inh)
N#Cc1ccc(C(=O)NCC(c2ccco2)N2CCCCC2)cc1 (configuration not stated)	Measles CPE 46
O=C1COc2ccc(C(=O)COC(=O)CNC(=O)C3CCCCC3)cc2N1	none (no result: SDO1 yeast rescue, Measles CPE)
CCOc1ccc(NC(=O)c2ccc(NC(=O)CSc3nc4ccccc4c(=O)[nH]3)cc2)cc1	none (no result: SDO1 yeast rescue, Measles CPE, Insulin prom inh)
O=C1OC(c2ccc3c(c2)OCO3)N(C(=O)c2ccc(Cl)c(Cl)c2)c2ccccc21 (configuration not stated)	ROMK mod 0.533
O=c1oc(-c2ccco2)nc2c1cnn2-c1ccccc1	none (no result: ROMK mod, Insulin prom inh)
CC(C)OP(=O)(OC(C)C)C(Nc1ccccc1)c1cccnc1 (configuration not stated)	none (no result: SDO1 yeast rescue, Measles CPE, Insulin prom inh)
COc1ccc(-c2nc3ncccn3c2Nc2ccc3c(c2)OCCO3)cc1	Insulin prom inh 69
O=C(Nc1ccc(S(=O)(=O)NC2=NCCCCC2)cc1)c1ccc(=O)[nH]c1	none (no result: SDO1 yeast rescue, Measles CPE)
Cc1ccc(-c2csc(NC(=O)COC(=O)c3cccc(S(=O)(=O)N4CCOCC4)c3)n2)cc1	Measles CPE 28 (no result: ROMK mod)
Cc1[nH]n(-c2ccc(Cl)c(Cl)c2)c(=O)c1CCO	none (no result: SDO1 yeast rescue, Measles CPE, Insulin prom inh)
Cc1ccc(C)c(OCCOCCN2CC(C)OC(C)C2)c1C (configuration not stated)	none (no result: Insulin prom inh)
COc1ccccc1-c1cc(C(F)(F)F)nc(S(=O)(=O)CCCC(=O)O)n1	none
CC(=O)c1sc2nc(C)cc(C)c2c1N	Insulin prom inh 77 (no result: ROMK mod)
O=C(COC(=O)c1cc(S(=O)(=O)N2CCOCC2)cs1)c1ccccc1	Measles CPE 51 (no result: ROMK mod)
N=C1/C(=C/c2ccc(-c3cccc(C(=O)O)c3)o2)C(=O)N=C2SC=C(c3ccccc3)N12	ROMK mod 2.26 (no result: SDO1 yeast rescue, Measles CPE, Insulin prom inh)
O=C(Nc1nnc(-c2ccccc2Cl)s1)C1CCN(S(=O)(=O)c2ccc(Cl)cc2)CC1	none (no result: ROMK mod)
CC(C)(C)NC(=O)c1ccc2nccnc2c1	Measles CPE 52 (no result: ROMK mod)
COC(=O)c1cc(NC(=O)c2ccccc2)c(=O)oc1/C=C/Nc1ccc(Oc2ccccc2)cc1	ROMK mod -4.46 (no result: SDO1 yeast rescue, Measles CPE)
O=C(CSc1nnc(CNc2ccc(F)cc2)o1)OC1CCCCC1	none (no result: ROMK mod)
CCCCCNc1nc2sc3c(c2c(=O)n1-c1cccc(Cl)c1)CCN(C)C3	none (no result: SDO1 yeast rescue, Measles CPE, Insulin prom inh)
C=CCc1c(OC)ccc2ccc(=O)oc12	Measles CPE 36
COC(=O)c1ccc(COC(=O)CNS(=O)(=O)c2ccc(C)cc2)cc1	Insulin prom inh 73 (no result: SDO1 yeast rescue, Measles CPE)
N#Cc1cc2c(nc1SCC(=O)Nc1nccs1)CCCCC2	Measles CPE 34.3
C=CCn1c(-c2ccc([N+](=O)[O-])cc2)n[nH]c1=S	Measles CPE 38
Fc1ccc(N2CCN(Cc3c[nH]c4ccccc34)CC2)cc1	none (no result: SDO1 yeast rescue, Measles CPE, Insulin prom inh)
C/C(N)=C(/C#N)C(=O)COC(=O)c1cc(-c2ccc(Br)cc2)nc2ccccc12	none (no result: ROMK mod, Insulin prom inh)
C=CS(=O)(=O)c1sc(Cl)c(N2CCOCC2)c1[N+](=O)[O-]	ROMK mod -8.6 (no result: SDO1 yeast rescue, Measles CPE, Insulin prom inh)
O=C(Nc1ccc(NC(=S)NC(=O)c2ccccc2Cl)cc1)c1cccc(Cl)c1	none (no result: ROMK mod, SDO1 yeast rescue, Measles CPE)
O=C(COC(=O)c1cc(S(=O)(=O)N2CCOCC2)ccc1O)NCCc1ccccc1	Measles CPE 39
CC(C)N1CC=C2C(C#N)=C(N)C(C#N)(C#N)C(c3ccccc3)C2C1 (configuration not stated)	ROMK mod -4.22
O=C(N/N=C/C=C/c1ccco1)c1cccnc1	Insulin prom inh 100.0 (no result: ROMK mod)
CCCCCCNC(=O)C(C#N)c1nc2ccccc2nc1N1CCOCC1 (configuration not stated)	Measles CPE 46.6 (no result: ROMK mod, Insulin prom inh)
CC(C)N1CC=C2C(C#N)=C(N)C(C#N)(C#N)[C@H](c3ccoc3)[C@H]2C1	none (no result: ROMK mod)
COc1ccc(CCNC(=O)CCN2C(=O)c3cccc4cccc(c34)C2=O)cc1OC	none (no result: SDO1 yeast rescue, Measles CPE, Insulin prom inh)
COc1ccc(NC(=O)/C(Cl)=C(/Cl)S(=O)Cc2ccc(Cl)cc2)cn1 (configuration not stated)	none (no result: SDO1 yeast rescue, Measles CPE)
COc1ccc(C(=O)NC2CCCCCC2)cc1S(=O)(=O)Nc1ccc(Br)cc1	Measles CPE 31.8
O=c1c2cnn(-c3ccccc3)c2nc(-c2ccco2)n1-c1ccccc1	Measles CPE 34.7 (no result: ROMK mod)
CCOc1ccc(OCCCN(C)C)cc1	none
COc1ccc2nc(NC(=O)c3cccc(S(=O)(=O)N4CCOCC4)c3)sc2c1	Insulin prom inh 74 (no result: ROMK mod)
COc1ccc2cc3c(N)nn(C(=O)C4CCC(C(C)(C)C)CC4)c3nc2c1 (configuration not stated)	Insulin prom inh 60
CCOC(=O)N1CCC(NC(=O)c2ccc3c(Cl)c4c(nc3c2)CCCC4)CC1	ROMK mod -2.5
Cc1cc(NC(=O)COC(=O)c2cc(S(=O)(=O)N3CCOCC3)ccc2N2CCCCC2)no1	none
Cc1ccc(-c2nnc(CSc3nnc(COc4ccccc4)n3-c3ccc(C)cc3)o2)cc1	none
O=C1N=C(N2CCN(c3ccccc3)CC2)S/C1=C\c1cn[nH]c1-c1ccccc1	Measles CPE 29.1
N#CC(C(=O)NCCc1ccccc1)c1nc2ccccc2nc1N1CCCCC1 (configuration not stated)	Measles CPE 40.9 (no result: Insulin prom inh)
Cc1sc2nc(CSCC(=O)Nc3ccccc3C#N)[nH]c(=O)c2c1C	none (no result: ROMK mod, Insulin prom inh)
O=C(CSc1nnc(-c2cccnc2)o1)Oc1ccccc1	Measles CPE 44
CC1CCCCC1NC(=O)COC(=O)COc1ccc(Cl)cc1 (configuration not stated)	none
N#C/C(=C(/O)CN1CCCCC1)c1nc(-c2ccc(Cl)cc2)cs1	Measles CPE 81 (no result: ROMK mod)
COc1ccc(N2CCN(CCCn3c(=S)[nH]c4ncccc4c3=O)CC2)cc1	Measles CPE 25
Cc1cccc2cc(CN(CC3CCCO3)C(=S)NCc3ccco3)c(=O)[nH]c12 (configuration not stated)	Measles CPE 31
O=C(Nc1nc(-c2ccc(Cl)s2)cs1)c1ccncc1	Measles CPE 58 (no result: ROMK mod)
COc1ccccc1Nc1nc2nonc2nc1N1CCC(C)CC1	Measles CPE 78.4 (no result: Insulin prom inh)
O=C(NCCc1ccccc1)c1cc(S(=O)(=O)N2CCOCC2)ccc1F	none
CCOC(=O)c1c(NC(=O)C2c3ccccc3Oc3ccccc32)sc(C(=O)N(CC)CC)c1C	none (no result: Insulin prom inh)
Cc1cc(C(=O)Cn2nnc3ccccc3c2=O)c(C)n1-c1ccccc1F	Measles CPE 97
Cc1ccc(CN2CCN(c3ccccn3)CC2)s1	Insulin prom inh 72
O=C(Nc1nc(-c2cccs2)cs1)c1cccc(S(=O)(=O)N2CCCCC2)c1	Measles CPE 32
Cc1ccc(-c2cc(C(F)F)n3ncc(C(=O)Nc4cn(C)nc4C)c3n2)cc1	none (no result: SDO1 yeast rescue, Measles CPE)
COc1ccc(Br)cc1C(=O)Nc1ccc(C(=O)O)cc1	none (no result: SDO1 yeast rescue, Measles CPE)
